Results filed as inconclusive are left out. Where a call stands in place of a potency, no number is given. The source made the active and inactive calls. Calls come from the whole dose curve; as a rule, active = well fitted cell-killing curve with a large enough effect; inconclusive = small, poorly fitted or top-dose-only effect, or effect the other way; inactive = flat fitted curve, though single readings scatter.
system: CAOV3; assay: Primary qHTS to identify gynecologic anti-cancer compounds using libraries of approved drugs and bioactive compounds (AID 1345084); conditions: Gynecologic cancer cell panel viability, ATPlite luminescence, 48 h; series mostly up to 57.5 µM; note: nearly all actives have a fitted effect of over 55% in size
Source text: National Center for Advancing Translational Sciences [NCATS] Assay Overview: Chemotherapeutic drug responses vary from cancer to cancer and from patient to patient. These variations could be caused by a number of factors including patient genomic background, tumor mutations, tumor heterogeneity, and aspects of drug treatment. Chemotherapeutic drug resistance is also a common issue and can lead to ineffective treatment and patient death. Here we have profiled the cell killing effects of thousands of compounds to characterize the responses in three gynecological cancers, identify cancer-selective compounds, and understand the diversity of responses to these compounds from pan-cancer suppressors to single cell line selective compounds. In this assay, we screened a 7,914 compound drug library that included approved drug and bioactive compounds in six ovarian, three cervical, and […] placental cancer cell lines using the ATPlite assay for cell viability. […] The cervical cancer cell lines included HeLa, Ca Ski, and C-33 A. The placental cancer cell lines included JEG-3. HEK 293T cells were used as the control cell line to determine the selectivity index. ATPlite is a luminescence based assay reliant on the conversion of a luciferase substrate to light in the presence of ATP. As a cytotoxic compound will suppress growth and decrease the number of cells, the concentration of ATP will decrease, and less light signal will be detected in the well.
Assay Protocol Summary: 1,000 cells in 4 uL of media were dispensed into white, solid bottom 1536-well plates using a Multidrop Combi (Thermo Scientific). The Assay plates were incubated for 16 hours at 37 C with 5% CO2 in assay plates, followed by the addition of 23 nL of DMSO or drug dissolved in DMSO. Each compound was assayed in five concentrations (0.092, 0.46, 2.3, 11.5, and 57.5 uM), using the automated Wako 1536 Pin Tool workstation and incubated at 37 C with 5% CO2 48 hours. 4 uL of ATPlite, the ATP monitoring reagent, was then added to the each well of the assay plates using the Multidrop Combi reagent dispenser followed by incubation for 15 minutes at room temperature. The resulting luminescence was measured using the ViewLux plate reader.
Potency is the fitted concentration of half-maximal effect.

Compound | Potency | activity change, negative = cytotoxicity
C/C=C/C=C/C(=O)O[C@@H]1C=C2COC(=O)[C@]2(O)[C@@]2(C)CCCC(C)(C)[C@H]12 | inactive | –
C[C@@H](c1ccc2nccn2c1)n1nnc2ncc(-c3cnn(C)c3)nc21 | inactive | –
COc1cc(/C=C2\CC[C@H]3COC[C@@H](c4cc(F)c(F)c(F)c4)N3C2=O)ccc1-n1cnc(C)c1 | inactive | –
C/C1=C\[C@@H](C)C[C@@H](C)[C@@H](Cc2cnco2)OC(=O)/C(C)=C/[C@@H](C)C[C@@H](C)[C@@H](Cc2cnco2)OC1=O | inactive | –
CCOc1nc(NC(=O)Cc2cc(OC)ccc2OC)cc(N)c1C#N | inactive | –
N#Cc1cc(CN2CCC(Nc3ncnc4sc(Cl)cc34)CC2)ccc1F | inactive | –
C=C1CCCC2(C)CCC(C(C)(C)OC3OC(C)C(O)C(O)C3OC(=O)/C(C)=C\C)CC12 (stereo not given) | inactive | –
C=C(C)C1=C[C@@]2(C)C(=CC1=O)CC[C@@H](O)[C@@H]2C | inactive | –
O=C(Nc1nc2ccc([N+](=O)[O-])cc2s1)C1CCCCC1 | inactive | –
O=C(Nc1cccnn1)N1CCN(c2nccc(-c3ccc(F)c(F)c3)n2)CC1 | inactive | –
CCCc1cc2c(N3CCN(C4=NCC(C)(C)S4)CC3)ncnc2s1 | inactive | –
NS(=O)(=O)c1ccc(N2N=C(c3ccccc3)CC2c2ccccc2)cc1 (stereo not given) | inactive | –
CCC(C)CC(=O)OC1C(=O)C(CO)=CC(O)C1C(C)C (stereo not given) | 28.2 µM (active) | –
CN(C)C(=O)NC1(c2ccccc2)CCN(CCC[C@]2(c3ccc(Cl)c(Cl)c3)CCCN(C(=O)c3ccccc3)C2)CC1 | 20 µM (active) | –
CCC(CC)C(c1ccc(Nc2nc3ccccc3s2)cc1)n1cncn1 (stereo not given) | 28.2 µM (active) | –
COc1cc(CCO)ccc1O[C@@H]1O[C@H](CO)[C@@H](O)[C@H](O)[C@H]1O | inactive | –
Clc1ccc(Cn2c(Cc3ccccc3)nc3ccccc32)cc1 | inactive | –
O=C(NCC1CCN(Cc2cccc(Cl)c2)CC1)[C@@H]1CCCN(c2ncnc3c2nc2n3CCCC2)C1 | inactive | –
CC(C)CCNc1ncccc1C(=O)N1CCN(Cc2ccccc2)CC1 | inactive | –
Cc1c(C(=O)NCc2cccnc2)nn(-c2ccc(Cl)cc2Cl)c1-c1ccc(Cl)cc1 | inactive | –

Compound | Potency | activity change, negative = cytotoxicity
Cc1ccc(-c2cn3c4c(sc3n2)CCCC4)cc1 | 10 µM (active) | –
CC(C)NCCCn1c(Sc2cc3c(cc2I)OCO3)nc2c(N)ncnc21 | 1.58 µM (active) | –
CN1CC2CN(c3ccc4oc5ccccc5c(=O)c4c3)CC2C1 (stereo not given) | inactive | –
C/C=C(/C)C(=O)O[C@@H]1C[C@@H](OC(=O)CC(C)C)C2(C)C3C(=O)C=C(C)C2C3C1(C)C (stereo not given in full) | inactive | –
C[C@@H]1O[C@@H](O[C@H]2[C@H](OC(=O)[C@]34CCC(C)(C)C[C@H]3C3=CCC5[C@@]6(C)C[C@H](O)[C@H](O[C@@H]7O[C@H](CO)[C@@H](O)[C@H](O)[C@H]7O)[C@](CO)(C(=O)O)C6CC[C@@]5(C)[C@]3(C)C[C@H]4O)OC[C@H](O)[C@@H]2O)[C@H](O)[C@H](O)[C@H]1O[C@@H]1OC[C@@H](O)[C@H](O[C@@H]2OC[C@](O)(CO)[C@H]2O)[C@H]1O (stereo not given in full) | – | -2.46% [at 6.55 µM] (inactive)
CC(C)NC(=O)N1CC[C@H](N=C2Nc3cc(F)ccc3N(CC(F)F)c3ccc(Cl)cc32)C1 | – | -26.1% [at 11.6 µM] (inactive)
CNc1nc(Nc2ccc(C(=O)N3CCOCC3)cc2OC)nc2[nH]cc(Cl)c12 | inactive | –
CNC(=O)[C@@H](c1ccccc1)N1CCc2cc(OC)c(OC)cc2[C@@H]1CCc1ccc(C(F)(F)F)cc1 | inactive | –
CC1=CC2/C=C(\C)CCC3OC(C)(C)OC3CCC(=O)C23C(=O)NC(CC(C)C)C3C1C (stereo not given) | inactive | –
CN1CCN(C(=O)CN[C@@H]2C[C@H]2c2ccc(OCc3ccccc3)cc2)CC1 | inactive | –
CCCCNc1ncc(-c2ccc(CN3CCOCC3)cn2)c(NC2CCC(O)CC2)n1 (stereo not given) | inactive | –
Cc1nnc(-c2ccc(-c3ccc(C(=O)Nc4ccc(O)c(N5CCN(C)CC5)c4)cc3)c(C)c2)o1 | inactive | –
CC(C)(C)[C@H](NC(=O)c1ccc(N)c(Cl)c1)C(=O)N1CCC[C@H]1C(=O)N[C@H](C#N)CC(=O)O | inactive | –
Cc1cc(N2CCOCC2)ccc1Nc1nc(NC2CCCCC2)c2[nH]cnc2n1 | inactive | –
O=c1cc(NCCCN[C@@H]2CCOc3c(Br)cc(Br)cc32)[nH]c2ccsc12 | inactive | –
C[C@H](CN(C)C)Oc1nc(Nc2cc3cccc(Cl)c3cn2)cnc1C#N | inactive | –
O=c1nc(-c2ccccn2)sc2ccccc12 | inactive | –
C=C1C(=O)O[C@@H]2C[C@@]3(C)C[C@@H](O)C[C@H](C)C3=C[C@H]12 | inactive | –
CC[C@@H]1C[C@]1(NC(=O)[C@@H]1C[C@@H]2CN1C(=O)[C@H](C(C)(C)C)NC(=O)OCC(C)(C)CCCCc1cccc3c1CN(C3)C(=O)O2)C(=O)NS(=O)(=O)C1CC1 | inactive | –
O[C@@](Cc1ncc(CC2(C(F)(F)F)CC2)[nH]1)(c1ccc(-n2cccn2)cc1)C(F)(F)F | inactive | –
